Assay outcomes: PubChem, Broad Institute
IDE exosite FP = insulin-degrading enzyme (human) exo-site inhibition. P14735. purified IDE, FL-6b probe fluorescence polarization; active compounds read low. z-score at 20 µM. 17,000 tested, 6.3% active. AID 1259349;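 active = z-score of -3 or lower, meaning strong loss of probe binding signal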;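 also: His-tagged human IDE residues 42-1019 made in E. coli with 30 nM FL-6b probe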
* = called active by the depositor. Only a selection was taken, and hits are over-represented in it overall.

Screening COc1cccc(-c2ccc([C@H]3[C@@H](CO)N4CCCCN(CC5CC5)C[C@H]34)cc2)c1 returned IDE exosite FP -5.14*.
`Cc1ccc(-c2ccc([C@H]3[C@H](CO)N4C(=O)CN(C(=O)NC(C)C)C[C@@H]34)cc2)cc1` gave IDE exosite FP -0.411.
Screening O=C(Nc1ccccc1F)N1CC(=O)N2[C@H](C1)[C@@H](c1ccc(C#Cc3ccccc3)cc1)[C@@H]2CO returned IDE exosite FP -2.8.
N#C[C@@H]1[C@H](c2ccc(C#Cc3ccc(F)cc3)cc2)[C@@H](CO)N1C(=O)C1CCCC1 was read as IDE exosite FP -0.0257.
CC[C@H]1C/C=C\C[C@H](CC)NC(=O)[C@@H](C)CC(=O)N1 was read as IDE exosite FP 1.13.
Screening CN1CCCCN2[C@H](CO)[C@@H](c3ccc(/C=C/c4ccccc4)cc3)[C@H]2C1 returned IDE exosite FP -5.4*.
Screening COc1ccccc1NC(=O)N[C@H]1CC[C@@H](CCNS(=O)(=O)c2ccc(Cl)cc2)O[C@H]1CO returned IDE exosite FP 0.416.
Screening O=C(CN1CCOCC1)N1CC(=O)N2[C@H](CO)[C@H](c3ccc(/C=C/c4ccccc4)cc3)[C@@H]2C1 returned IDE exosite FP -8.67*.
For COCCNC(=O)c1cc2c(c(-c3cccc(C4=CCCCC4)c3)n1)[C@@H](CCO)N([S@](=O)C(C)(C)C)C2 the results were IDE exosite FP 2.64.
Screening COc1cccc(-c2ccc([C@H]3[C@@H](CO)N(C(=O)c4ccccn4)[C@H]3C#N)cc2)c1 returned IDE exosite FP -5.94*.
For CS(=O)(=O)N1CCCCN2[C@@H](CO)[C@H](c3ccc(C#Cc4ccccn4)cc3)[C@@H]2C1 the results were IDE exosite FP -3.9*.
`CCCNC(=O)N[C@H]1C=C[C@H](CC(=O)N2CCN(C)CC2)O[C@@H]1CO` gave IDE exosite FP 0.25.
CCC(=O)N1CC2(C1)[C@H](c1ccc(-c3cccc(C)c3)cc1)[C@@H](CO)N2S(C)(=O)=O was read as IDE exosite FP -0.593.
COc1ccc(-c2ccc([C@@H]3[C@@H](CO)N4CCCCN(C(=O)c5ccc6c(c5)OCO6)C[C@@H]34)cc2)cc1 was read as IDE exosite FP 4.85.
For COc1ccc(C[C@@H]2CCn3cc(nn3)COC[C@H](C)NC2=O)cc1 the results were IDE exosite FP 0.912.
Screening CCCNC(=O)N1CC(=O)N2[C@H](C1)[C@@H](c1ccc(-c3ccccc3)cc1)[C@@H]2CO returned IDE exosite FP -5.6*.
Screening O=C(c1ccc(F)cc1)N1CCCCN2[C@H](C1)[C@H](c1ccc(/C=C/c3ccccc3)cc1)[C@@H]2CO returned IDE exosite FP 5.29.
Screening C[C@H](CO)N1C[C@H](C)[C@H](CN(C)C(=O)c2cnccn2)Oc2cc(C#CCC3CCCC3)ccc2S1(=O)=O returned IDE exosite FP 0.173.
`COc1cccc(C#Cc2ccc([C@H]3[C@H](CO)N4C(=O)CN(C(=O)c5ccccc5)C[C@@H]34)cc2)c1` gave IDE exosite FP -2.2.
CNC[C@H]1OCCCC[C@@H](C)Oc2ccc(N)cc2C(=O)N([C@@H](C)CO)C[C@H]1C was read as IDE exosite FP 1.75.
`O=C(Nc1cccc(F)c1)N1CC(=O)N2[C@@H](CO)[C@H](c3ccc(C#CC4CC4)cc3)[C@@H]2C1` gave IDE exosite FP -0.573.
COCC(=O)N1CCCCN2[C@H](CO)[C@H](c3ccc(C#Cc4ccc(OC)cc4)cc3)[C@@H]2C1 was read as IDE exosite FP -8.49*.
`N#C[C@@H]1[C@H](c2ccc(-c3ccccc3F)cc2)[C@H](CO)N1C(=O)C1CCOCC1` gave IDE exosite FP -0.723.
`COc1ccc(-c2ccc([C@H]3[C@H](CO)N4C(=O)CN(C(=O)C5CC5)C[C@@H]34)cc2)cc1` gave IDE exosite FP -0.253.
`COc1ccc(-c2ccccc2[C@H]2[C@@H](C#N)N(C(=O)C3CCCCC3)[C@H]2CO)cc1` gave IDE exosite FP 3.47.
Screening O=C1CN(S(=O)(=O)Cc2ccccc2)C[C@H]2[C@@H](c3ccc(C#Cc4cccnc4)cc3)[C@H](CO)N12 returned IDE exosite FP 0.297.
Screening COc1ccc(-c2ccc([C@@H]3[C@@H](CO)N(C(=O)c4cccnc4)[C@H]3C#N)cc2)cc1 returned IDE exosite FP 4.47.
CO[C@H]1CN(C)C(=O)c2ccc(NC(=O)Nc3cc(F)ccc3F)cc2OC[C@H](C)N(C(=O)c2ccccn2)C[C@@H]1C was read as IDE exosite FP -0.7.
`CC(=O)N1[C@H](CO)[C@H](c2ccccc2)[C@H]1CNC(=O)c1ccncc1` gave IDE exosite FP 3.02.
For O=C(NC1CCCC1)[C@@H]1[C@@H](CO)[C@@H]2Cn3c(cccc3=O)[C@@H]2N1CCc1ccccc1 the results were IDE exosite FP -0.333.
For COc1cccc(-c2ccccc2[C@H]2[C@@H](C#N)N(C(=O)Cc3ccccc3)[C@H]2CO)c1 the results were IDE exosite FP 0.948.
For Cc1ccccc1S(=O)(=O)N1CCCCN2[C@H](C1)[C@H](c1ccc(-c3cccc(F)c3)cc1)[C@@H]2CO the results were IDE exosite FP 2.81.
`CCCNC(=O)N1CC(=O)N2[C@H](CO)[C@@H](c3ccc(C#Cc4ccccc4)cc3)[C@@H]2C1` gave IDE exosite FP -6.85*.
For N#C[C@@H]1[C@H](c2ccc(-c3ccccc3F)cc2)[C@H](CO)N1C(=O)Cc1ccccc1 the results were IDE exosite FP -0.0185.
Screening C[C@H]1CN([C@@H](C)CO)C(=O)c2ccccc2-c2ccccc2CO[C@H]1CN(C)C(=O)CCC(F)(F)F returned IDE exosite FP -0.684.
CC(C)(C)S(=O)N1Cc2cc(C(=O)NCc3ccc4c(c3)OCO4)nc(-c3cccc(-c4cccc(F)c4)c3)c2[C@@H]1CCO (stereo not given in full) was read as IDE exosite FP 0.37.
O=C(NC[C@@H]1N[C@@H](CO)[C@@H]1c1ccccc1)c1ccccc1F was read as IDE exosite FP 0.951.
Screening N#C[C@@H]1N[C@@H](CO)[C@H]1c1ccc(-c2ccccc2F)cc1 returned IDE exosite FP 2.06.
COCC(=O)N1CCC2(CC1)CN[C@@H](CO)c1c2c2ccc(OC)cc2n1C was read as IDE exosite FP -0.717.
Screening COc1ccccc1-c1ccc([C@@H]2[C@@H](CO)N3CCCCN(S(=O)(=O)c4cn(C)cn4)C[C@@H]23)cc1 returned IDE exosite FP -15.1*.
For CC(=O)N1[C@H](CN(C(=O)c2ccc(F)cc2)C(C)C)[C@H](c2ccccc2)[C@@H]1CO the results were IDE exosite FP 1.55.
`CCC(=O)N1CC(=O)N2[C@H](CO)[C@@H](c3ccc(C#Cc4cccc(F)c4)cc3)[C@@H]2C1` gave IDE exosite FP -1.1.
Cc1ccccc1-c1ccc([C@H]2[C@@H](CO)N3CCCCN(C(=O)Nc4ccc(F)cc4)C[C@@H]23)cc1 was read as IDE exosite FP -1.63.
For O=C(C[C@@H]1CC[C@@H]2NC[C@@H](O)COC[C@H]2O1)N1CCc2ccccc2C1 the results were IDE exosite FP -0.643.
`N#C[C@@H]1[C@H](c2ccccc2)[C@@H](CO)N1C(=O)Nc1cccc(F)c1` gave IDE exosite FP -0.629.
